Compound activity (PubChem BioAssay)
PglD DTNB: blocks C. jejuni PglD acetyltransferase activity; purified PglD enzyme, DTNB colorimetric CoA detection; inhibition, % at 12.5 µM; 360,000 tested, 0.098% active; AID 602405; in the data active = inhibition above about 16%, passing the limit was not always enough; inconclusive = no clear call, values can overlap the other calls
CFTR F508del cor: correctors of CFTR F508del function in bronchial epithelial cells; CFBE cells, YFP halide quenching; stimulated with forskolin plus potentiator P3; % fluorescence drop versus neutral controls; activity (quench increase), % at 7.58 µM; 350,000 tested, 0.36% active; AID 720511;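 active = mean added fluorescence quench of at least 8% versus neutral control, with both replicates also reaching 8%; inconclusive = only one of the mean or replicate conditions met; inactive = mean below 8% and not both replicates reaching 8%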;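 note: cells transiently co-express mutant CFTR-F508del with the halide-sensitive YFP; corrector assay measuring rescue of mutant channel to the surface after 24 h compound exposure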
NSD2 HMT inh: NSD2 (human) methyltransferase inhibition. O96028. NSD2 peptide methylation, AlphaScreen, 120 min. inhibition, % at 12.5 µM. 310,000 tested, 0.54% active; in the data active = inhibition above about 50%
Casp6 inh: caspase-6 (human) enzyme inhibition. P55212. AID 686996. 350,000 tested, 0.53% active. purified caspase-6, Z-VEID-R110 cleavage fluorescence. inhibition, % at 12.5 µM;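 active = mean inhibition across replicates at least about 35%, with every replicate also reaching that limit, limit read from the data; inconclusive = only one of the two criteria met; inactive = neither criterion met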
Target sequence (P55212 24-179 limits assumed): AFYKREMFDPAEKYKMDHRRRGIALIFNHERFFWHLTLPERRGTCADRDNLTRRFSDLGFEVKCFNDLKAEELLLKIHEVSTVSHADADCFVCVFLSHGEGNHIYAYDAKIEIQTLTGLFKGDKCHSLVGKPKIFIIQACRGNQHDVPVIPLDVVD
Target sequence (P55212 194-293 limits assumed): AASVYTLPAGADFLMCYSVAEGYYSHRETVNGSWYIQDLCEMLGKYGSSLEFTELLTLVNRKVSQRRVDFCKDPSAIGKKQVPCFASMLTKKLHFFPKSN
Env fusion inh: inhibitors of HIV Env-mediated cell fusion. HeLa-JRFL Env/CEM21 cell fusion, luciferase. inhibition, % at 12.3 µM. 360,000 tested, 1.1% active;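 active = mean replicate inhibition score of at least 50 and every replicate individually at or above 50; inconclusive = only one of the two criteria met; inactive = mean below 50 and not all replicates reaching 50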
ALR H2O2 inh: inhibitors of human sulfhydryl oxidase ALR. P55789. purified ALR, DTT oxidation, H2O2 HRP-luminol luminescence. inhibition, % (concentration not given with the values). 290,000 tested, 3.8% active;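 active = mean replicate inhibition above about 79%, with every replicate also reaching it, limit read from the data; inconclusive = only one of the two criteria met; inactive = mean below limit and not every replicate reaching it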
Target sequence (P55789 whole entry, looked up): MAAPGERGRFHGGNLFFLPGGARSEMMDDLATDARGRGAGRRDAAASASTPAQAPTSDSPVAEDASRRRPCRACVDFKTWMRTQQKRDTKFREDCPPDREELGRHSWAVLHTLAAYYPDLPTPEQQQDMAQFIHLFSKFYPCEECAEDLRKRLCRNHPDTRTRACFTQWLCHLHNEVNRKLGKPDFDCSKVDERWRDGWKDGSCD
AlphaScreen art: interferes with AlphaScreen signal, flagging NSD2 false positives. shares compounds with NSD2 HMT inh. AID 1053174. AlphaScreen artifact counterscreen, preloaded methylated H4 peptide. 1,500 tested, 9.4% active. AC35, µM (series often up to 10 µM); call rule not given here
Of the large screens only hits and unclear results are named; the others gave an inactive call (follow-up assays come after a bar, where shown). A selection: hits, their analogues and other compounds. The true share with any hit is near 4.1%.

CNCc1cc(Br)c(OCC(=O)Nc2ccccc2OC)c(OC)c1	NSD2 HMT inh 73 (no result: PglD DTNB) | AlphaScreen art inactive
O=C(CSc1nc2ccccc2o1)N/N=C/c1ccc(O)c(O)c1	NSD2 HMT inh 116.2, Casp6 inh 63.0, ALR H2O2 inh 88.5 | AlphaScreen art 2.2µM
COCc1cc(C)nc(OCC(=O)N/N=C/c2ccc(C)cc2)c1C#N	none (no result: PglD DTNB)
CCCCCNc1nc(NCCCO)c(C#N)c2c1CN(C)CC2	NSD2 HMT inh 51 (no result: PglD DTNB, CFTR F508del cor, Casp6 inh, Env fusion inh) | AlphaScreen art inactive
Nc1nc(COC(=O)c2ccco2)nc(Nc2ccccc2)n1	NSD2 HMT inh 53 (no result: ALR H2O2 inh) | AlphaScreen art inactive
Cc1nc(COC(=O)c2cc(O)c3ccccc3c2O)cs1	NSD2 HMT inh 78 (no result: PglD DTNB, ALR H2O2 inh) | AlphaScreen art inactive
CC(OC(=O)c1ccc(Cl)nc1)C(=O)NC1CCCC1 (stereo unspecified)	none (no result: Env fusion inh)
CCO[C@@H]1OC(C(=O)N2CCN(Cc3ccc4c(c3)OCO4)CC2)=C[C@H](C(C)(C)C)[C@H]1CCCO	none (no result: NSD2 HMT inh, ALR H2O2 inh)
O=C(Cc1ccncc1)NCC[C@H]1CC[C@@H](NC(=O)Nc2ccc(F)cc2)[C@@H](CO)O1	none (no result: NSD2 HMT inh, ALR H2O2 inh)
C[C@@H]1CN([C@@H](C)CO)C(=O)Cc2cc(NC(=O)Cc3ccccc3)ccc2O[C@H]1CN(C)C(=O)Nc1ccc(F)cc1	none (no result: NSD2 HMT inh, Env fusion inh, ALR H2O2 inh)
COc1ccccc1S(=O)(=O)N[C@H]1CC[C@H](CC(=O)NCc2cc(F)cc(F)c2)O[C@H]1CO	none (no result: PglD DTNB, NSD2 HMT inh, Env fusion inh, ALR H2O2 inh)
CO[C@@H]1CN(C)C(=O)c2ccc(NC(=O)c3ccccc3)cc2OC[C@H](C)N(C(=O)C2CC2)C[C@H]1C	none (no result: NSD2 HMT inh, Casp6 inh, ALR H2O2 inh)
C[C@H](CO)N1C[C@H](C)[C@H](CN(C)S(=O)(=O)c2ccc(C#N)cc2)Oc2ncc(C#Cc3ccc(C(F)(F)F)cc3)cc2C1=O	none (no result: PglD DTNB, NSD2 HMT inh, Env fusion inh, ALR H2O2 inh)
Cc1ccc2[nH]c3c(c2c1)CN(C(=O)CN(C)CC1OCCO1)CC3	NSD2 HMT inh 63.6 (no result: CFTR F508del cor, Casp6 inh) | AlphaScreen art inactive
CCN(CC)CCC(=O)c1ccc(F)cc1	NSD2 HMT inh 59 (no result: PglD DTNB) | AlphaScreen art inactive
Cc1cccc(NC(=O)c2ccc(NS(=O)(=O)c3cccc4cccnc34)cc2)c1	NSD2 HMT inh 53 (no result: ALR H2O2 inh) | AlphaScreen art inactive
Cc1cc(NC(=O)COC(=O)c2cccc(S(=O)(=O)N3CCOCC3)c2)no1	NSD2 HMT inh 108.1 (no result: CFTR F508del cor, Casp6 inh) | AlphaScreen art inactive
COCC(=O)N1CC2(C1)CN(Cc1ccccn1)[C@@H](CO)c1[nH]c3cc(OC)ccc3c12	none (no result: PglD DTNB, NSD2 HMT inh, Env fusion inh, ALR H2O2 inh)
NS(=O)(=O)c1ccc(N/N=C/c2ccncc2)cc1	NSD2 HMT inh 127.9 (no result: PglD DTNB) | AlphaScreen art inactive
O=C(O)c1cccc(-n2cccc2/C=C2/SC(=O)N(CC(=O)N3CCCC3)C2=O)c1	NSD2 HMT inh 61.1, Casp6 inh 39.5 (no result: ALR H2O2 inh) | AlphaScreen art inactive
COc1ccc(/C=N/Nc2nnc(C)n2N)cc1OC	NSD2 HMT inh 110.8 | AlphaScreen art inactive
O=C(NC1(O)C(=O)c2ccccc2C1=O)c1ccc(C(F)(F)F)cc1	NSD2 HMT inh 108 | AlphaScreen art inactive
COc1cc(/C=C2\C(=O)ON=C2c2ccccc2)cc(Cl)c1O	NSD2 HMT inh 64, ALR H2O2 inh 99 (no result: PglD DTNB) | AlphaScreen art inactive
CCc1ccc(-c2nc(CSCC(=O)NC3CC3)c(C)o2)cc1	none
Cn1c(SCC(=O)Nc2ccc3c(c2)OCCO3)nnc1-c1ccncc1	NSD2 HMT inh 77.0 (no result: PglD DTNB, ALR H2O2 inh) | AlphaScreen art inactive
COc1ccc(CN(C(=O)c2cccc(OC)c2)C2CCS(=O)(=O)C2)cc1 (stereo unspecified)	NSD2 HMT inh 52 | AlphaScreen art inactive
COc1ccc2c3c(n(C)c2c1)[C@@H](CO)N(C(=O)Nc1ccc(F)cc1)CC31CN(C(=O)c2ccccc2F)C1	none (no result: PglD DTNB, NSD2 HMT inh, Env fusion inh, ALR H2O2 inh)
CCN(CC)C1CCN(c2nc3nonc3nc2NCCOC)C1 (stereo unspecified)	NSD2 HMT inh 75 | AlphaScreen art inactive
C[C@@H]1CCCCO[C@@H](CN(C)S(=O)(=O)c2cn(C)cn2)[C@H](C)CN([C@@H](C)CO)C(=O)c2cc(NS(=O)(=O)c3ccccc3)ccc2O1	none (no result: NSD2 HMT inh, ALR H2O2 inh)
Cc1ccc(CC(=O)Nc2nncs2)cc1	NSD2 HMT inh 57 (no result: CFTR F508del cor, Casp6 inh, ALR H2O2 inh) | AlphaScreen art inactive
COc1ccc(OC)c(C(=O)Nc2c(O)ccc3ccccc23)c1	NSD2 HMT inh 52 (no result: PglD DTNB) | AlphaScreen art inactive
Cc1ccc(NC(=O)CCN2CCN(C/C=C/c3ccccc3)CC2)cc1C	NSD2 HMT inh 64.4 (no result: CFTR F508del cor, Casp6 inh, ALR H2O2 inh) | AlphaScreen art inactive
CCCCc1nc2cc(C(=O)N3CCC(O)CC3)ccc2o1	NSD2 HMT inh 66 (no result: ALR H2O2 inh) | AlphaScreen art inactive
CCOc1cc2c(C#N)c(N3CCOCC3)nc(N)c2c(N)n1	NSD2 HMT inh 70.4 (no result: PglD DTNB, CFTR F508del cor, Casp6 inh, Env fusion inh) | AlphaScreen art inactive
O=[N+]([O-])c1ccc(-c2cccnc2)cc1	NSD2 HMT inh 158 (no result: ALR H2O2 inh) | AlphaScreen art inactive
c1coc(CNCCCN2CCOCC2)c1	NSD2 HMT inh 55.9 (no result: CFTR F508del cor, Casp6 inh) | AlphaScreen art inactive
CC(=O)N1CCN(c2ccccc2NC(=O)c2ccc3ccccc3c2)CC1	NSD2 HMT inh 53 | AlphaScreen art inactive
Cc1ccc(NC(=S)Nc2cccc3cnccc23)cc1	NSD2 HMT inh 101.2, Casp6 inh 80.3 | AlphaScreen art inactive
CCCN(C)C[C@H]1OCCCC[C@H](C)Oc2ccc(NS(=O)(=O)c3ccc(F)cc3)cc2C(=O)N([C@@H](C)CO)C[C@@H]1C	none (no result: NSD2 HMT inh, ALR H2O2 inh)
Clc1cccc(CSc2nnc(-c3cccnc3)n2Cc2ccco2)c1	none (no result: PglD DTNB, Env fusion inh)
CCCCCNc1nc(N2CCCC2)c2c(c1C#N)CCN(C)C2	none (no result: CFTR F508del cor, Casp6 inh, Env fusion inh)
C[C@H](CO)N1C[C@H](C)[C@@H](CN(C)Cc2ccncc2)Oc2cc(C#CC(C)(C)O)ccc2S1(=O)=O	none (no result: NSD2 HMT inh, ALR H2O2 inh)
O=C(Nc1ccc(Cl)cc1)N1C[C@@H]2[C@H](c3ccccc31)[C@H](CO)N2CC1CCCCC1	none (no result: NSD2 HMT inh, Env fusion inh, ALR H2O2 inh)
CCOC(=O)N1CCN(C2=Nc3cccc4cccc2c34)CC1	NSD2 HMT inh 71.0 (no result: CFTR F508del cor, Casp6 inh, Env fusion inh) | AlphaScreen art inactive
CO[C@@H]1CN(C)C(=O)c2ccc(NC(=O)c3cnccn3)cc2OC[C@@H](C)N(CC2CC2)C[C@@H]1C	none (no result: PglD DTNB, NSD2 HMT inh, Env fusion inh, ALR H2O2 inh)
COc1ccc(C2CCc3cc4c(cc3C2=NOC(C)=O)OCO4)cc1OC (stereo unspecified)	NSD2 HMT inh 58.2 (no result: ALR H2O2 inh) | AlphaScreen art inactive
O=C(NNC(=S)NC(=O)c1ccccc1[N+](=O)[O-])c1ccccc1Cl	none (no result: PglD DTNB, CFTR F508del cor)
OC[C@H]1[C@H](c2ccc(-c3ccccc3F)cc2)[C@H]2CN(Cc3ccncc3)CCCCN21	none (no result: NSD2 HMT inh, Env fusion inh, ALR H2O2 inh)
N#Cc1cc2ccc(N3CCOCC3)cc2cc1C#N	NSD2 HMT inh 119.6, Casp6 inh 64.2 (no result: Env fusion inh) | AlphaScreen art inactive
O=C(C1CC1)N1CC2(C1)[C@@H](c1ccccc1)[C@@H](CO)N2C(=O)c1cccnc1	none (no result: PglD DTNB, NSD2 HMT inh, Env fusion inh, ALR H2O2 inh)
